Assay outcomes from PubChem.
PME-1 Maybr inh: Maybridge compound blocking human PME-1; AID 2291; recombinant PME-1, FP-Rh probe fluorescence polarization; 16,000 tested, 0.5% active; Q9Y570; inhibition, % at 9 µM; in the data active = inhibition above about 30%
Target sequence (Q9Y570 whole entry, looked up): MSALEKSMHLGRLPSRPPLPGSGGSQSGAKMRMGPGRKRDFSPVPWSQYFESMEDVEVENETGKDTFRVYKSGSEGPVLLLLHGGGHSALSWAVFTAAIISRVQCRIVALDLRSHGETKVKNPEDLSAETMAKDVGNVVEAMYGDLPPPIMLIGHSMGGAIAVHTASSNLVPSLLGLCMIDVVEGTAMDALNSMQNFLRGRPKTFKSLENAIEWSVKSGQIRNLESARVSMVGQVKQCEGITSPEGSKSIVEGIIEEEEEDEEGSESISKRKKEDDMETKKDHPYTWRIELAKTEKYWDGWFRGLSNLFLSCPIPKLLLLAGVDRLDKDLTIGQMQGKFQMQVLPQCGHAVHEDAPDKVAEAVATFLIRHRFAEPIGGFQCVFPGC
Nox1 inhibitor: human Nox1 inhibition; Q9Y5S8; HT29 cells, luminol chemiluminescence ROS; inhibition, % at 6.7 µM; 16,000 tested, 0.81% active; AID 1792
NOTCH ag: NOTCH pathway agonism | NOTCH signaling luciferase reporter cells, luminescence | activation, % at 2.5 µM | 15,000 tested, 0.4% active; in the data active = activation above about 2.2%
luminol inh ctr: luminol signal inhibition, Nox1 inhibitor counter-screen | HRP/luminol/H2O2 chemiluminescence counterscreen | 16,000 tested, 0.4% active | inhibition, % at 6.7 µM; note: reference of the scale not given here
Numbers stand for hits; 0 = inactive; - = not tested or not shown. Sampled rows, rich in hits. Any-hit rate of the full collection: about 1.8%. Cut-off read from the data, not from the text of the source, unless noted: active = inhibition above about 75%; inactive = the rest.

SMILES	PME-1 Maybr inh	Nox1 inhibitor	NOTCH ag	luminol inh ctr
Cc1ccc(S(=O)(=O)NC(=O)Nc2c(C)n(C)n(-c3ccccc3)c2=O)cc1	0	92	0	0
N/C(=N\O)c1ccc(Oc2ncc(C(F)(F)F)cc2Cl)cc1	0	0	0	0
CN1CCN(c2ccc(NC(=O)Nc3ccc(C(F)(F)F)cc3)cc2)CC1	36	0	0	0
Cc1nn(C)c(C)c1[N+](=O)[O-]	0	0	0	0
CC(C)(C)OC(=O)NCc1n[nH]c(=S)n1C1CC1	0	0	0	0
COc1cc(C(=O)NNS(=O)(=O)c2ccc(Cl)cc2)c(-n2c(C)ccc2C)cc1OC	0	0	0	0
O=C(O)[C@@H]1CSC(c2ccncc2)N1 (stereo partly drawn)	0	0	0	0
O=C1NC(=S)NC(=O)C1=Cc1c(F)cccc1Cl	0	0	0	0
Fc1ccc(-n2c(Cc3ccsc3)n[nH]c2=S)cc1	0	0	0	84
CN(C)c1ccc(NC(=O)Nc2cccs2)cc1	0	92	0	0
Nc1nc(NCc2ccccn2)n[nH]1	0	90	0	0
COc1ccc(N=C(SC)N2CCOCC2)cc1	0	0	0	0
S=c1[nH]c(=S)c2ccccc2[nH]1	0	0	0	77
Cc1nnsc1-c1nnc(C2CCCCC2)o1	0	0	3.8	0
Cc1cn(CCC(=O)NC2Cc3ccccc3C2)c2ccccc12	0	0	0	0
C/C(O)=C(/N=Nc1ccccc1)C(=O)OCc1ccccc1	0	0	0	0
CCCCCCSc1n[nH]c(=S)s1	0	0	0	96
Cc1ccc(OS(=O)(=O)c2c(Cl)sc(Cl)c2Br)c([N+](=O)[O-])n1	40	0	0	0
C=CCn1c(-c2ccccc2)n[nH]c1=S	0	0	0	97
Cc1c(C)c(C)c(CSCc2n[nH]c(=S)n2-c2ccc(F)cc2)c(C)c1C	0	0	0	0
O=C1C=C(c2ccccc2)C(=O)C=C1Cl	0	0	0	0
N#CC(C#N)=C(NC(=O)c1cccc(Cl)c1)Nc1ccccc1Cl	0	0	0	0
S=c1[nH]c2cccnc2s1	0	0	0	100
c1ccc2c(c1)Nc1nc3ccccc3nc1N2	0	85	0	0
Nc1nc(Nc2ccccc2)n[nH]1	0	78	-	0
SMILES	PME-1 Maybr inh	Nox1 inhibitor	NOTCH ag	luminol inh ctr
COc1ccc(Br)c(OC)c1C(=O)NC(=O)Nc1cc(Cl)cc(Cl)c1	0	0	0	0
Cn1ncc(C#N)c1-n1cccc1	0	0	0	0
Nc1nc(NCc2cccnc2)n[nH]1	0	77	0	0
O=C(Nc1ccccc1)Nc1ccc(Cl)cc1[N+](=O)[O-]	0	0	0	0
C=CCn1c(CSc2ccccc2[N+](=O)[O-])n[nH]c1=S	0	0	0	80
CCOC(=O)c1csc(-c2ccc(Cl)cc2)n1	0	0	0	0
c1ccc2c(c1)Nc1nc3ccccc3nc1O2	0	0	0	0
CC(=O)/C(C=Nc1ccc(F)cc1)=C(\C)O	0	0	0	0
CC(C)(C)OC(=O)NCc1n[nH]c(=S)n1-c1ccccc1	0	0	0	97
c1ccc(C(c2ccccc2)N2CCN(Cc3nc(-c4cccs4)no3)CC2)cc1	0	0	0	0
N#Cc1ccc(-c2c(C#N)c(N)n(N)c(=O)c2C#N)cc1	0	0	0	0
O=C1OC(Nc2ccccc2Sc2ccc([N+](=O)[O-])cc2[N+](=O)[O-])c2ccccc21 (stereo not drawn)	0	0	0	0
CC(=O)/C(C=Nc1cc(C)c(O)c(Cl)c1)=C(\C)O	0	92	0	0
COc1nc(Nc2ccccc2)nc(OC)n1	0	0	0	0
O=c1[nH]nc(N2CCSCC2)[nH]1	0	89	0	0
COCCCNC(=S)NNC(=O)CC#N	0	0	0	98
Cc1ccc(S(=O)(=O)NC(=O)Oc2ccc(-c3csnn3)cc2)cc1	0	0	0	103
COc1ccc(-c2nc(N(C)c3ccccc3)[nH]c(=O)c2C#N)cc1	0	0	3.5	0
CN(C)CCCNc1sc(-c2ccccn2)c([N+](=O)[O-])c1[N+](=O)[O-]	65	0	0	0
O=[N+]([O-])c1ccc2nc3c(O)c4ccccc4c(O)c3nc2c1	38	0	0	0
C/C(=C\c1cccs1)[N+](=O)[O-]	0	0	0	0
COc1cc(NC(=O)Nc2ccc(Cl)cc2)c(-n2c(C)ccc2C)cc1OC	74	0	0	0
NC(=O)NCc1ccccn1	0	0	0	0
O=C(Oc1cccc2c1C(=O)C=CC2=O)c1ccccc1	34	0	0	0
Nc1nc(NCc2ccc(-c3cccs3)s2)n[nH]1	0	0	0	0
SMILES	PME-1 Maybr inh	Nox1 inhibitor	NOTCH ag	luminol inh ctr
CSc1cccc(N/C(=N\S(=O)(=O)c2ccccc2)NN)c1	43	0	0	0
O=[N+]([O-])c1c(Sc2ccccn2)sc(Sc2ccccn2)c1[N+](=O)[O-]	0	0	0	0
Fc1ccccc1-n1nnnc1-c1cnccc1C(F)(F)F	0	0	0	0
COC(=O)c1ccccc1SC(=O)c1cnc2n(c1=O)CCS2	0	0	0	0
COc1ncccc1[N+](=O)[O-]	0	0	0	0
COc1cccc(C(=O)CSc2nsc(SCC(=O)c3cccc(OC)c3)c2C#N)c1	0	88	0	0
O=C(Nc1ccc(-c2csnn2)cc1)C1CC1	0	0	0	0
COCCCNC(=S)NNC(=S)NCCCOC	0	0	0	0
O=C(Nc1ccc(F)c(F)c1)C1CCC1	0	0	0	0
Cc1cn(CCC(=O)NCc2ccc3c(c2)OCO3)c2ccccc12	0	0	3.5	0
O=C(NNC(=O)c1cccs1)c1csc(-c2ccc(Cl)c(Cl)c2)n1	0	0	-	0
Cc1cccc(NNC(=O)C2CCC2)c1	0	0	0	101
O=C1NC(=S)N/C1=C\c1ccccc1Cl	0	0	0	75
